About 83,000 compounds went through this panel and 20% of them were active in at least one assay; those are over-represented in the sample as a whole.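 Single-concentration screen, 48 h exposure, 96-well plates. Endpoint: percent growth. Below 10 = active.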 Calls of active or inactive are those of the source.
Columns and labels:
Assay in all cases: NCI-60 one-dose screen, 48 h (100 = growth as untreated, 0 = no growth, -100 = all killed)
Settings in all cases: 10 µM unless noted
NCI-H23 lung = tested on: NCI-H23 lung
NCI-H226 lung = tested on: NCI-H226 lung
NCI-H322M lung = tested on: NCI-H322M lung
HOP-62 NSCLC = tested on: HOP-62 NSCLC
NCI-H460 lung = tested on: NCI-H460 lung
HOP-92 NSCLC = tested on: HOP-92 NSCLC
NCI-H522 lung = tested on: NCI-H522 lung
A549/ATCC NSCLC = tested on: A549/ATCC NSCLC
786-0 renal = tested on: 786-0 renal
COLO 205 colon = tested on: COLO 205 colon

Measured: growth

CCN1C(=O)N(CC)C2C1NN=c1s/c(=C\c3cccs3)c(=O)n12 (stereo not given)
active: NCI-H460 lung 8.1% | NCI-H522 lung -9.67% | COLO 205 colon -6.95%
inactive: NCI-H23 lung 36.4% | NCI-H226 lung 79% | NCI-H322M lung 42.7% | HOP-62 NSCLC 46.4% | HOP-92 NSCLC 64.1% | A549/ATCC NSCLC 25.3% | 786-0 renal 28.5%

COc1ccc2occ(C3=C(c4c[nH]c5ccccc45)C(=O)N(O)C3=O)c2c1
inactive: NCI-H23 lung 86.3% | NCI-H226 lung 78.7% | NCI-H322M lung 93.7% | HOP-62 NSCLC 86.3% | NCI-H460 lung 95.4% | HOP-92 NSCLC 87.8% | NCI-H522 lung 58.1% | A549/ATCC NSCLC 93.6% | 786-0 renal 91.3% | COLO 205 colon 98.5%

Cc1ccc(CCC(=O)Nc2ncc(Cc3cc(Cl)ccc3Cl)s2)o1
inactive: NCI-H23 lung 31.9% | NCI-H226 lung 45.5% | NCI-H322M lung 33.3% | HOP-62 NSCLC 35.6% | HOP-92 NSCLC 56.6% | A549/ATCC NSCLC 23.1% | 786-0 renal 26.1%
active: NCI-H460 lung 5.71% | NCI-H522 lung 3.08% | COLO 205 colon 2.59%

O=C(CC(SCc1ccccc1)c1ccccc1)c1ccccc1 (stereo not given)
inactive: NCI-H23 lung 84.6% | NCI-H226 lung 87.6% | NCI-H322M lung 97.1% | HOP-62 NSCLC 91.7% | NCI-H460 lung 103% | HOP-92 NSCLC 80.1% | NCI-H522 lung 111% | A549/ATCC NSCLC 101% | 786-0 renal 84% | COLO 205 colon 94.3%

N#CC1=C(NC=O)Oc2c(ccc3ccccc23)C1c1ccccc1 (stereo not given)
inactive: NCI-H23 lung 38.5% | NCI-H226 lung 62.6% | NCI-H322M lung 75.4% | HOP-62 NSCLC 21.1% | NCI-H460 lung 19.9% | HOP-92 NSCLC 42.6% | A549/ATCC NSCLC 36.3% | 786-0 renal 22% | COLO 205 colon 96.4%
active: NCI-H522 lung -2.8%

CCCCNC(=O)Oc1ccc2c(=O)c3sc4c(=O)c5ccccc5c(=O)c4c3c(=O)c2c1
active: NCI-H23 lung -47.6% | NCI-H226 lung -89% | NCI-H322M lung -96.8% | HOP-62 NSCLC -79.1% | NCI-H460 lung -74.6% | HOP-92 NSCLC -30.4% | NCI-H522 lung -69.5% | A549/ATCC NSCLC -61.8% | 786-0 renal -37% | COLO 205 colon -84.9%

CN1C(=O)N(C)C2C1NN=c1s/c(=C\c3ccccc3)c(=O)n12 (stereo not given)
inactive: NCI-H23 lung 64.1% | NCI-H226 lung 80.2% | NCI-H322M lung 59% | HOP-62 NSCLC 46.9% | NCI-H460 lung 17.5% | HOP-92 NSCLC 73.9% | NCI-H522 lung 12.5% | A549/ATCC NSCLC 39.9% | 786-0 renal 30.5% | COLO 205 colon 11.9%

COC(=O)c1c2c(c[n+]([O-])c1C)C(=O)C=CC2=O
active: NCI-H522 lung -69.9%
inactive: NCI-H23 lung 60.4% | NCI-H226 lung 98.1% | NCI-H322M lung 110% | HOP-62 NSCLC 104% | NCI-H460 lung 98.4% | HOP-92 NSCLC 70.8% | A549/ATCC NSCLC 100% | 786-0 renal 91.6% | COLO 205 colon 33.5%

Cc1ccc(S(=O)(=O)N/N=C\c2cc(Cl)ccc2O)cc1
inactive: NCI-H23 lung 96.8% | NCI-H226 lung 96.4% | NCI-H322M lung 114% | HOP-62 NSCLC 105% | NCI-H460 lung 93.7% | HOP-92 NSCLC 72.9% | NCI-H522 lung 80.3% | A549/ATCC NSCLC 82% | 786-0 renal 74.5% | COLO 205 colon 96.9%

O=C(CCCCCCN1CC(=O)N2[C@@H](c3ccccc3Cl)c3[nH]c4ccccc4c3C[C@H]2C1=O)NO
active: HOP-92 NSCLC -6.12%
inactive: NCI-H23 lung 76.8% | NCI-H226 lung 95.4% | NCI-H322M lung 81.8% | HOP-62 NSCLC 73.3% | NCI-H460 lung 67.8% | NCI-H522 lung 28.8% | A549/ATCC NSCLC 97% | 786-0 renal 83.8% | COLO 205 colon 59.6%

COc1cccc(-c2nc3sccn3c2-c2ccnc(NCCNS(=O)(=O)c3cccc(Cl)c3)c2)c1
inactive: NCI-H23 lung 53.5% | NCI-H226 lung 40.7% | NCI-H322M lung 80.8% | HOP-62 NSCLC 70.9% | NCI-H460 lung 45.4% | HOP-92 NSCLC 37.2% | NCI-H522 lung 56.7% | A549/ATCC NSCLC 45.4% | 786-0 renal 63.6% | COLO 205 colon 34.8%

CC(C)C(NC(=O)C1(NC(=O)OCc2ccccc2)CCCC1)C(=O)O (stereo not given)
inactive: NCI-H23 lung 99.6% | NCI-H226 lung 104% | NCI-H322M lung 106% | HOP-62 NSCLC 119% | NCI-H460 lung 100% | HOP-92 NSCLC 92% | NCI-H522 lung 88.9% | A549/ATCC NSCLC 106% | 786-0 renal 104% | COLO 205 colon 107%

C=CC(=O)Nc1cccc(Oc2nccc(Nc3nnc(C4CC4)s3)n2)c1
inactive: NCI-H23 lung 97.1% | NCI-H226 lung 101% | NCI-H322M lung 105% | HOP-62 NSCLC 110% | NCI-H460 lung 95.6% | HOP-92 NSCLC 66.1% | NCI-H522 lung 86.8% | A549/ATCC NSCLC 103% | 786-0 renal 86.6% | COLO 205 colon 107%

CC(C)C(=O)Nc1n[nH]c2cc(-c3cccc(NS(=O)(=O)C4CC4)c3)ccc12
inactive: NCI-H23 lung 53.6% | NCI-H226 lung 60% | NCI-H322M lung 96.2% | HOP-62 NSCLC 66.5% | NCI-H460 lung 84.4% | HOP-92 NSCLC 72.7% | NCI-H522 lung 40.8% | A549/ATCC NSCLC 80.3% | 786-0 renal 89.2% | COLO 205 colon 84.7%

CC1CC(C(C)(C)C)C(=O)C(C(C)(C)C)C1 (stereo not given)
inactive: NCI-H23 lung 109% | NCI-H226 lung 98.8% | NCI-H322M lung 107% | HOP-62 NSCLC 105% | NCI-H460 lung 108% | HOP-92 NSCLC 85% | NCI-H522 lung 90.8% | A549/ATCC NSCLC 100% | 786-0 renal 100% | COLO 205 colon 115%

CCN(CCNc1ccc(C)c2sc3ccccc3c(=O)c12)CC(C)(C)O
inactive: NCI-H23 lung 86.7% | NCI-H226 lung 96.7% | NCI-H322M lung 90.4% | HOP-62 NSCLC 82.8% | NCI-H460 lung 30.3% | HOP-92 NSCLC 50.9% | NCI-H522 lung 74.2% | A549/ATCC NSCLC 40.8% | 786-0 renal 70.4% | COLO 205 colon 67.8%

COc1cccc(-c2nc3sccn3c2-c2ccnc(NCCNS(=O)(=O)c3ccc(C(F)(F)F)cc3)c2)c1
inactive: NCI-H23 lung 53.7% | NCI-H226 lung 34.8% | NCI-H322M lung 72.3% | HOP-62 NSCLC 62% | NCI-H460 lung 35.6% | HOP-92 NSCLC 34.4% | NCI-H522 lung 55.7% | A549/ATCC NSCLC 38.1% | 786-0 renal 51.6% | COLO 205 colon 28.5%

COC(=O)[C@]12CC[C@@H](C)[C@H](C)[C@@H]1C1=CC[C@@H]3[C@@]4(C)C(C=O)=C[C@@](C)(COC(C)=O)C4=CC[C@@]3(C)[C@]1(C)CC2
inactive: NCI-H226 lung 11.2% | NCI-H322M lung 24.8%
active: NCI-H23 lung 7.56% | HOP-62 NSCLC -7.82% | NCI-H460 lung -29.1% | HOP-92 NSCLC -9.34% | NCI-H522 lung -30.5% | A549/ATCC NSCLC 5.26% | 786-0 renal -33.7% | COLO 205 colon -66.5%

CCN(CC)CCn1nc2c3c(cccc3c1=O)-c1ccccc1-2
active: NCI-H226 lung -39.9% | NCI-H460 lung 3.42% | HOP-92 NSCLC -6.84% | A549/ATCC NSCLC 1.36%
inactive: NCI-H23 lung 23.7% | NCI-H322M lung 30.6% | HOP-62 NSCLC 11.1% | NCI-H522 lung 10.8% | 786-0 renal 33.3% | COLO 205 colon 15.8%

COc1cccc(-c2nn(-c3ccccc3)cc2-c2ccnc(NCCCNC(=O)c3ccccc3)c2)c1
inactive: NCI-H23 lung 51.3% | NCI-H226 lung 61.4% | NCI-H322M lung 95.2% | HOP-62 NSCLC 53.6% | NCI-H460 lung 51.7% | HOP-92 NSCLC 41.5% | NCI-H522 lung 38.3% | A549/ATCC NSCLC 30.7% | 786-0 renal 40.2% | COLO 205 colon 35.2%

CS(=O)(=O)c1ccc(Nc2nc(N[C@H]3CCCC[C@H]3N)nc3cc[nH]c(=O)c23)cc1
active: NCI-H23 lung -5.38% | NCI-H226 lung -4.65% | HOP-92 NSCLC -8.34% | NCI-H522 lung -37% | COLO 205 colon -3.93%
inactive: NCI-H322M lung 24.1% | HOP-62 NSCLC 21.1% | NCI-H460 lung 12.4% | A549/ATCC NSCLC 33.6% | 786-0 renal 22.5%

O=C1NC(=Nc2ccc(Cl)cc2)S/C1=C\c1cn(-c2ccccc2)nc1-c1ccccc1
active: HOP-92 NSCLC -0.936%
inactive: NCI-H23 lung 93.4% | NCI-H226 lung 93.4% | NCI-H322M lung 89.5% | HOP-62 NSCLC 99.6% | NCI-H460 lung 44.6% | NCI-H522 lung 75.4% | A549/ATCC NSCLC 34.9% | 786-0 renal 85.5% | COLO 205 colon 96.7%

COC(=O)[C@]12CC[C@@H](C)[C@H](C)[C@@H]1C1=CC[C@@H]3[C@@]4(C)C(C=O)=C[C@@](C)(CO)[C@@H]4[C@H](O)C[C@@]3(C)[C@]1(C)CC2
active: NCI-H23 lung -17.1% | NCI-H226 lung 3.36% | NCI-H460 lung -35% | HOP-92 NSCLC -22.8% | NCI-H522 lung -37.5% | A549/ATCC NSCLC -1.72% | 786-0 renal -30.4% | COLO 205 colon -28%
inactive: NCI-H322M lung 32.9% | HOP-62 NSCLC 11.9%

COc1ccc(-c2nc(SCCC(C)C)nc(N/N=C\c3cccc([N+](=O)[O-])c3)c2C#N)cc1
inactive: NCI-H23 lung 28.7% | NCI-H226 lung 44.5% | NCI-H322M lung 45.6% | HOP-62 NSCLC 17.7% | NCI-H460 lung 13.3% | HOP-92 NSCLC 50.9% | NCI-H522 lung 29.8% | A549/ATCC NSCLC 11.7% | 786-0 renal 15.3% | COLO 205 colon 42%

COc1ccc2cc(-c3cc(OC)c(OC)c(OC)c3)c(=O)oc2c1
inactive: NCI-H23 lung 79.8% | NCI-H226 lung 78.4% | NCI-H322M lung 103% | HOP-62 NSCLC 68.3% | NCI-H460 lung 84.4% | HOP-92 NSCLC 79.2% | NCI-H522 lung 48.3% | A549/ATCC NSCLC 42.1% | 786-0 renal 68.2% | COLO 205 colon 83.3%

CCOC(=O)/C=C/c1cc2cc(-c3csc4ccccc34)ccc2[nH]1
inactive: NCI-H23 lung 60.6% | NCI-H226 lung 103% | NCI-H322M lung 115% | HOP-62 NSCLC 76.7% | NCI-H460 lung 83.8% | HOP-92 NSCLC 99.7% | NCI-H522 lung 40% | A549/ATCC NSCLC 55.5% | 786-0 renal 82.4% | COLO 205 colon 93.4%

Cc1ccccc1NC(=O)N/C(N)=N/c1nc(-c2cccc([N+](=O)[O-])c2)cs1
inactive: NCI-H23 lung 16.8% | NCI-H226 lung 58.8% | NCI-H322M lung 90.7% | HOP-62 NSCLC 42.3% | NCI-H460 lung 27% | HOP-92 NSCLC 60.2% | NCI-H522 lung 18% | A549/ATCC NSCLC 54.2% | 786-0 renal 71.6% | COLO 205 colon 37.5%

— PubChem BioAssay (NCI)
